Measurements reported in ChEMBL document CHEMBL1157539, “Thousands of chemical starting points for antimalarial lead identification” (Nature, 2010).

What follows are compounds tested on HepG2 (assay: GSK_TCMDC: Percent inhibition of human HepG2 cell line. Test compounds present at 10uM.).
Type: functional

| SMILES | Inhibition [%] |
| --- | --- |
| CCc1n[nH]c(C(=O)NC2CCN(CC3(c4ccc(OC)cc4)CCCCC3)CC2)c1C | 2 |
| COc1cc2nc(-c3ccccc3)nc(N3CCN(CC(=O)N4CCCC4)CC3)c2cc1OC | 7 |
| Cc1cc(N[C@@H](Cc2ccccc2)C(=O)NCCCOC(C)C)nc(NCCc2ccc(F)cc2)n1.O=C(O)C(F)(F)F | 15 |
| CCOc1ccc2c(=NN=Cc3ccc(F)cc3)cc(C)[nH]c2c1 | 22 |
| COc1ccc(CNCC2CCC(CNCCc3ccccc3)CC2)cc1Cl (stereo unspecified) | 23 |
| CN(C)CCNCc1ccc(-c2ccc3c(Nc4ccc(Oc5ccccc5)cc4)ccnc3c2)o1 | 19 |
| NS(=O)(=O)c1cccc(N/C=C2\C(=O)Nc3ccc(S(=O)(=O)Cc4c(Cl)cccc4Cl)cc32)c1 | 1 |
| CCn1c(C(C)C)cc2c3c(N)nc(N)nc3ccc21 | 67 |
| O=C(O)C(F)(F)F.c1ccc(CNCc2ccc(-c3ccc(-c4nc5ccccc5[nH]4)cc3)cc2)cc1 | 32 |
| COc1ccc2[nH]c(C)cc(=NN=Cc3ccccc3Cl)c2c1 | 0 |
| Cc1ccnc2nc(C(=O)Nc3cc(C(F)(F)F)ccc3N3CCCCC3)nn12 | 7 |
| CCOc1ccc(-c2cc3nc(C4CCNCC4)c(C(=O)Nc4ccc(C)cc4Cl)cn3n2)cc1.Cl | 63 |
| NCC1CCCN1Cc1ccc(-c2cccc(-c3nc4cc(C(F)(F)F)ccc4[nH]3)c2)cc1.O=C(O)C(F)(F)F (stereo unspecified) | 24 |
| O=C(/C=C/c1ccc(Cl)c(Cl)c1)NCCCCCN1CCC(NC(=O)Nc2ccc(Oc3ccccc3)cc2)C1 (stereo unspecified) | 35 |
| Cc1cnc(CNCc2ccc(S(=O)(=O)Nc3ccc(Oc4cccc(Cl)c4)cc3)cc2)cn1.O=C(O)C(F)(F)F | 4 |
| CCCCOC(=O)C1=C(C)NC2=C(C(=O)CC(c3ccc(OC)c(OC)c3)C2)C1c1ccc(O)cc1 (stereo unspecified) | 0 |
| CN1CCC(C(=O)Nc2cccc(-c3ccc(-c4nc5cc(C(F)(F)F)ccc5[nH]4)cc3)c2)CC1 | 38 |
| CCn1ncc(Cl)c1CN(C)S(=O)(=O)c1ccc(Br)cc1 | 9 |
| Cc1sc(N2CCN(C)CC2)nc1C(=O)Nc1ccc(F)cc1C(F)(F)F.O=C(O)C(F)(F)F | 7 |
| O=C(Cc1c[nH]cn1)Nc1cccc(-c2ccc(-c3nc4cc(F)ccc4[nH]3)cc2)c1 | 4 |
| Cc1ccccc1C1CCN(c2ccc(C(=O)Nc3ccc(F)cc3)cn2)CC1.O=C(O)C(F)(F)F | 45 |
| c1cncc(-c2cccc(CNc3nccc(Nc4ccc(OCCN5CCOCC5)cc4)n3)c2)c1 | 1 |
| Cl.N#Cc1ccc(-c2ccc(C(=O)Nc3ccc4c(c3)CCN(C3CCC3)CC4)nc2)cc1 | 21 |
| CC12CN3CC(C)(CN(C1)C3c1cc(Br)ccc1O)C2O (stereo unspecified) | 5 |
| COc1ccccc1C1CCN(C2CCC(NC(=O)/C=C/c3cccc(Cl)c3)CC2)CC1 (stereo unspecified) | 54 |
| CC(=O)c1ccc2c(c1)CCN(CCC1CCC(NC(=O)c3cc4ccccc4[nH]3)CC1)CC2.Cl (stereo unspecified) | 64 |
